In PubChem BioAssay AID651956 (Broad Institute, 2012):
Entries with a potency or affinity are not part of this list. Inconclusive results are not listed. Unmarked numbers belong to inactive results.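 Rule for the calls: active = in every test run, a fitted half-maximal concentration for signal decrease at or below twice the highest tested concentration; inconclusive = runs disagree, flat 30 to 70% decrease, or poor fit; inactive = the rest.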

Test: activation of miR-122 Renilla sensor silencing – cell-based, Huh7 psiCHECK-miR122, Renilla luciferase, cherry-picked, dose response (AID 651956);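 note: Renilla luciferase from a miR-122 sensor reporter so lower signal means miR-122 activation; 0% = median neutral control wells and -100% = median positive control wells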
Conditions: Huh7 psiCHECK-miR122 Renilla luciferase reporter, 48 h; series mostly up to 35 µM; activity change, negative = signal decrease: at the top concentration

Row | SMILES | activity change, negative = signal decrease
1 | CC(C)C(=O)Nc1ccc2c(c1)C(=O)N(C)[C@H]1CC[C@H](CC(=O)Nc3cccc(F)c3)O[C@@H]1CO2 | -23.6%
2 | C[C@@H]1CN([C@@H](C)CO)S(=O)(=O)c2ccc(C#Cc3ccccc3F)cc2O[C@H]1CN(C)C(=O)c1ccc2c(c1)OCO2 | -53.2%
3 | CN(C)CCCNC(=O)C[C@@H]1CC[C@H]2[C@@H](COc3ccc(NC(=O)c4cccc(F)c4)cc3C(=O)N2C)O1 | -29.2%
4 | C=CCNC(=S)NNC(=O)Cn1c(-c2ccccc2)cc(=O)n2ncnc12 | 2.08%
5 | Cc1nc(C)c(C(=O)Nc2ccc(Oc3ccccc3)cc2)o1 | -16.7%
6 | Cc1cccc(NC(=O)Nc2ccc3c(c2)C(=O)N(C)[C@H]2CC[C@H](CC(=O)O)O[C@H]2CO3)c1 | -12.9%
7 | COc1cccc(NC(=O)Nc2ccc3c(c2)C(=O)N(C)[C@@H]2CC[C@H](CC(=O)O)O[C@H]2CO3)c1 | -9.26%
8 | COc1cc(Cl)cc(/C=N\NC(=O)c2ccc3c(c2)OCO3)c1O | 42.6%
9 | O=CN1CCN(C(=O)c2ccccc2F)CC1 | 95.7%
10 | CCC(=O)N1[C@H](CO)[C@H](c2ccccc2)[C@@H]1CN(CC)C(=O)c1ccccc1 | -26.6%
11 | O=C(c1ccccc1)N1C[C@H]2[C@@H](c3ccccc31)[C@@H](CO)N2C(=O)CN1CCOCC1 | 121%
12 | CNC[C@H]1Oc2cc(C#CC3CCCCC3)ccc2S(=O)(=O)N([C@H](C)CO)C[C@@H]1C | -132%
13 | Cc1cc(C(=O)Nc2ccc3c(c2)C(=O)N(C)[C@H]2CC[C@H](CC(=O)N[C@@H](C)c4ccccc4)O[C@H]2CO3)no1 | 4.71%
